# Compounds with a hit are over-represented: about 6.5% of the library has one in this group of screens.
# Vaccinia Venus: inhibitors of vaccinia virus (Venus reporter) | Vaccinia virus Venus reporter expression, fluorescence | Potency, µM (titrated, usually from 36.5 µM), inactives show at the highest dose activity change, negative = inhibition, actives largely listed as inhibitors | 0.46% of 330,000 active; calls by dose curve; tested in A549 cells; further: potency means the concentration at half of the fitted maximal effect; nearly all actives have a fitted effect of over 30% in size
# MARV entry inh: blocks Marburg virus binding to or entry into cells; Marburg virus pseudotyped entry inhibition, cell reporter; Potency, µM (series often up to 37.8 µM), for the others: top-dose activity change, negative = inhibition, usual class: inhibitors; 1.8% of 300,000 active; calls by dose curve; tested in HEK293 cells; further: potency means the concentration at half of the fitted maximal effect
# HCMV inh: human cytomegalovirus inhibition; activity change, negative = inhibition, % at 57.5 µM; HFF cells, HCMV-luciferase reporter, 72 h; stronger effect = lower value; 4.5% of 410,000 active; in the data active means activity change below about -60%; inconclusive means no clear call, values can overlap the other calls; inactive means above about -39%
#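 Inhibition of viral replication was scored as loss of reporter luminescence in HFFs infected with HCMV-luciferase (MOI 1 PFU/cell) for 72 h; compounds tested at 2 doses, normalized to buffer and Salinomycin controls.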
# Vaccinia mCherry: inhibitors of vaccinia virus infection (mCherry reporter signal). Vaccinia virus mCherry reporter infection, fluorescence. Potency, µM (series often up to 36.5 µM), for the others: top-dose activity change, negative = inhibition, actives largely listed as inhibitors. 0.63% of 310,000 active. AID 720579; calls by dose curve; tested in A549 cells; further: potency means the concentration at half of the fitted maximal effect; nearly all actives have a fitted effect of over 35% in size
# Lassa entry inh: Lassa virus entry inhibition. 1.2% of 300,000 active. Potency, µM (series often up to 37.9 µM), without a hit: top-dose activity change, negative = inhibition, usual class: inhibitors. Lassa virus pseudotype entry inhibition, cell reporter; calls by dose curve; tested in HEK293 cells; further: potency means the concentration at half of the fitted maximal effect; nearly all actives have a fitted effect of over 50% in size
# FMDV antiviral: antivirals against foot and mouth disease virus; 1.2% of 410,000 active; Potency, µM (titrated, usually from 57.9 µM), without a hit: at the highest dose activity change, negative = inhibition, usual class: inhibitors; FMDV antiviral cell-based qHTS; calls by dose curve; tested in HEK293T cells; further: read-out not given here; potency means the concentration at half of the fitted maximal effect; nearly all actives have a fitted effect of over 45% in size
# * = called active by the depositor; i = inactive; ? = inconclusive; · = no result given; + = active, no number; [ ] = dose if it differs, or a comment. On the % scale 0 is the no-effect control and ±100 the full control effect.
SMILES,Vaccinia Venus,MARV entry inh,HCMV inh,Vaccinia mCherry,Lassa entry inh,FMDV antiviral
CC(=O)c1cccc(NC(=O)c2c(C)nn(-c3ccc(F)cc3)c2-n2cccc2)c1,-0.8%,·,-10.7,-12.4%,18.9%[46.1 µM],?
CCC(C)(C)NS(=O)(=O)c1cc(-c2cc(C)no2)ccc1C,-5.9%,·,0.0,-8.1%,-2.5%[46.1 µM],48.0%
COCCn1c(C)cc(C(=O)CSc2nc3ccccc3o2)c1C,·,?,-17.7,·,?,-45.7%
Cc1cc(C(=O)CSc2nc(N)cc(=O)[nH]2)c(C)n1-c1ccc(OC(F)F)cc1,?,?,-106.3*,?,?,3.55µM*
Cc1cccc(N2CCN(S(=O)(=O)c3ccc(-c4cc(C(F)(F)F)on4)s3)CC2)c1C,-8.8%,·,-22.4,i,4.4%[46.1 µM],-22.3%
CCn1c(=O)c([N+](=O)[O-])c(Cl)c2ccccc21,0.0%,?,247.5,-4.1%,?,22.4µM*
CCC(=O)NC(=S)Nc1ccc(-c2nc3ccccc3s2)cc1,-17.3%,-22.1%[46.1 µM],78.5,·,-16.6%,3.5%
Cc1ccc(C)c2nc3sc(C(=O)N4CCOCC4)c(N)c3cc12,-11.6%,?,-38.6,-27.9%,-15.8%[46.1 µM],35.0%
COc1ccc(-c2c(C(=O)c3ccc(Br)cc3)[nH]c(N)c2C(=O)NCCc2c[nH]c3ccccc23)cc1OC,·,·,66.8,·,·,·
CC1=CC(C)(C)NC(=S)N1c1ccc2ccccc2c1,-7.4%,-34.4%[46.1 µM],?,-24.2%,-9.1%[46.1 µM],-2.8%
CCOC(=O)CSc1nc2cc(OC)c(OC)cc2cc1C#N,9.2%,·,·,35.6%,·,·
O=C(N/N=C\c1c(O)ccc2ccccc12)c1ccc(Cn2cccn2)o1,?,5.8µM*,-99.3*,4.47µM*,13µM*,?
O=C(N/N=C/c1cc(Cl)cc([N+](=O)[O-])c1O)NC12CC3CC(CC(C3)C1)C2,-19.2%,?,8.7,-7.0%,11.3%,22.4µM*
COc1ccc(NC(=O)Nc2ccc(Cc3ccncc3)cc2)cc1OC,-25.1%,-1.2%[46.1 µM],-13.9,?,-6.8%,22.4µM*
COCCn1c(=O)cnc2cnc(Oc3ccccc3)nc21,·,·,·,·,·,-11.7%
Cc1ccc(NC(=O)N[C@H]2CC[C@@]34CCCN3C(=O)CCC[C@H]4[C@H]2C)cc1,·,·,-3.3,·,·,·
Cc1ccc2oc3c(c(=O)c2c1)C(c1cccc(O)c1)N(Cc1ccccc1Cl)C3=O (stereo unspecified),-3.9%,4.1%[46.1 µM],-74.0*,-7.8%,25.5%[46.1 µM],20.8%
OCc1nc2ccccc2n1Cc1ccc(Cl)cc1,-10.1%,-28.6%,-9.3,i,-20.9%,-12.3%
O=C(Oc1ccccc1)N1CCC2(CC1)CCN(c1ccccc1)CC2,·,·,·,·,·,-6.9%
COc1ccc(-c2cc(C(=O)N/N=C(\C)c3cccnc3)c3ccccc3n2)cc1,-19.6%,-19.5%,47.5,-13.1%,-27.4%,29.2%
CC1(C)Cc2c(c(N3CCOCC3)nc3snc(N)c23)CO1,-9.1%,-22.9%,-102.4*,-18.5%,-13.5%,?
O=C(CCCCCn1c(=O)[nH]c2ccccc2c1=O)N1CCN(Cc2ccc3c(c2)OCO3)CC1,·,?,-18.7,·,16.4µM*,?
O=C(C[n+]1ccccc1Cl)c1ccc2c(c1)CCCC2,-10.1%,·,·,-9.4%,·,·
COc1cc(=O)n2c(c1C(=O)N(C)Cc1nonc1C)CCN(Cc1ccsc1)CC2,4.8%,·,·,-16.6%,·,4.2%
Nc1cccc(-c2nc3ncccc3o2)c1,-0.7%,8.1%,62.1,-5.6%,?,0.0%
SMILES,Vaccinia Venus,MARV entry inh,HCMV inh,Vaccinia mCherry,Lassa entry inh,FMDV antiviral
Cn1c(CN2CCCC2)nc2cc(NC(=O)COc3ccccc3)ccc21,-16.4%,20.6%[46.1 µM],7.4,·,?,-19.0%
CCOc1ccc(-c2cc(C(=O)N/N=C(\C)c3cccnc3)c3ccccc3n2)c(OCC)c1,5.2%,3.98µM*,-35.7,-3.2%,?,8.1%
Cc1ccc(C2CC(=O)N(Cc3ccccc3F)c3c2c(C)nn3-c2nc(C)cc(C)n2)cc1 (stereo unspecified),-4.9%,-4.7%[46.1 µM],-14.2,-14.4%,-17.2%[46.1 µM],-8.8%
CC(C)N1CCN(C(=O)c2ccc(OC3CCN(CCc4ccccc4)CC3)cc2)CC1,-11.4%,11.2µM*,-21.1,-13.8%,-16.3%,24.1%
COc1ccc(CCNc2ncnc3c2oc2ccccc23)cc1OC,?,?,-91.6*,-21.3%,?,·
CCOC(=O)c1c(CN2CCNCC2)nc2ccc(Cl)cc2c1-c1ccccc1,?,?,2.1,10µM*,-28.6%,-17.2%
CCc1nc2c(OCc3ccc(F)cc3)cccn2c1N(C)C(=O)c1ccco1,-7.0%,·,15.7,31.2%,·,-21.0%
O=C(Cc1ccccc1[N+](=O)[O-])c1ccccc1[N+](=O)[O-],·,·,-13.8,·,·,·
CN(C)CCCN1C(=O)c2cccc3c([N+](=O)[O-])ccc(c23)C1=O,137.0%,1.84µM*,-24.7,i,?,?
C/C(CC1CC(C)(C)OC1=O)=N\NC(N)=S (stereo unspecified),-14.4%[7.34 µM],-8.6%[46.1 µM],?,-0.9%[7.34 µM],23.1%,21.9%
Cc1c(NC(=O)c2ccc([N+](=O)[O-])o2)cccc1-c1nc2ncccc2o1,?,?,-86.5*,?,-4.6%,?
CC1CCCC(=O)CCC/C=C/c2cc(O)cc(O)c2C(=O)O1 (stereo unspecified),-17.0%,·,·,-16.2%,·,-21.0%
COC(=O)c1ccc(OC)c(CN2CCCN(Cc3ccc(C)cc3)S2(=O)=O)c1,-0.9%,·,+,-1.7%,2.0%[46.1 µM],4.4%
O=C(NCc1cccc(Cl)c1)c1ccc2c(Cl)c3c(nc2c1)CCCC3,-9.7%,1.6%[46.1 µM],-78.2*,-23.1%,2.1%[46.1 µM],5.6%
Cc1ccc(NC(=O)c2ccccc2NS(=O)(=O)c2ccc(Cl)s2)cc1S(=O)(=O)N1CCOCC1,?,?,-82.1*,-23.4%,?,?
CCn1c(=O)c([N+](=O)[O-])c(N2CCN(Cc3ccc4c(c3)OCO4)CC2)c2ccccc21,?,?,-64.0*,-23.7%,?,31.6µM*
Oc1cccc(/C=N/Nc2cc(N3CCOCC3)nc(N3CCOCC3)n2)c1,?,2.59µM*,18.9,?,?,-12.7%
N#Cc1ccc(Oc2nc(C#N)cc(-c3ccccc3)n2)cc1,-20.8%,-6.2%,?,-10.2%,-34.9%,11.2µM*
COc1ccc(N(CC(=O)NN=C2CCCCCCC2)S(=O)(=O)c2ccccc2)cc1,-13.5%,-10.9%,-64.0*,i,10.7%,·
Cc1nc2ccc(S(=O)(=O)N(C)CC(=O)Nc3ccc(Br)c(C)c3)cc2s1,-22.6%,-28.2%[46.1 µM],?,-9.1%,2.6%[46.1 µM],?

# Compound activity (PubChem)
